# Screening results (PubChem)
# KKLEB cytotox – reduces viability of KKLEB cystic fibrosis airway cells; AID 602141; KKLEB CF airway cells viability, ATPlite luminescence, overnight; hits give low values; cells stimulated with P. aeruginosa culture filtrate; activity change (cytotoxicity), % at 5 µM; 360,000 tested, 0.36% active;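 active = corrected activity change at or below -50% at 5 µM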
# TROY signal inh – blocks TROY-dependent signaling in reporter cells | Q293 LMP1-TROYcd NF-kB luciferase reporter, 4 h | inhibition, % at 10 µM | 360,000 tested, 0.98% active;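 active = compounds whose plate-normalised and pattern-corrected inhibition of the luciferase reporter signal at the single screening dose is 50% or more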
# CF NFkB inh – blocks PAF-induced NF-kB reporter in cystic fibrosis cells | KKLEB NF-kB-GFP reporter, GFP fluorescence overnight | inhibition, % at 5 µM | 360,000 tested, 0.86% active;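 active = at least 50% inhibition at 5 µM, scaled per plate between neutral and stimulator controls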;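 also: PAF is a Pseudomonas aeruginosa culture filtrate used as stimulus; plate controls were PAF-stimulated DMSO wells for no effect and unstimulated DMSO wells for full effect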
# TWEAK-Fn14 inh – inhibitors of TWEAK-Fn14 interaction signaling; inhibition, % at 10 µM; TWEAK-stimulated Fn14 reporter cells, luciferase luminescence, 8 h; 360,000 tested, 2% active; in the data active = inhibition above about 50%
# Peg3 prom inh – reduces Peg3 promoter-driven luciferase expression in HeLa; AID 588405; inhibition, % at 20 µM; 360,000 tested, 1.7% active; HeLa PEG-Prom luciferase reporter, luminescence, overnight;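 active = inhibition of at least 50% at 20 µM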
# HIF-2a inh – HIF-2a inhibition. 786-0 RCC cells HIF-2a reporter, luciferase luminescence, overnight. inhibition, % at 18.8 µM. 360,000 tested, 0.72% active. AID 624352;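 active = inhibition of the luminescence signal of 40% or more relative to plate controls, in a single-dose primary screen at 18.75 µM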
# * = called active by the depositor; nt = no result shown. The list is not random: actives were taken first. Their share in the collection is about 4%.
SMILES,KKLEB cytotox,TROY signal inh,CF NFkB inh,TWEAK-Fn14 inh,Peg3 prom inh,HIF-2a inh
Cc1cc(OCC(=O)NCCc2ccc(S(N)(=O)=O)cc2)c2c(C)c(C)c(=O)oc2c1,1,-10,-36,-55,-11,-14
O=C(Nc1cccc(-c2nnn(CC(=O)N3CCc4ccccc4C3)n2)c1)C1CCC1,16,-14,3,-4,-5,0
Cc1ccc(CNC(=O)C2CN(S(C)(=O)=O)c3cc(Cl)ccc3O2)cc1 (configuration not stated),3,10,9,-20,-207,16
CCN(CC)CCNC(=O)c1ccc(NC(=O)c2cccc(S(=O)(=O)N3c4ccccc4CC3C)c2)cc1 (configuration not stated),-14,12,23,10,86*,22
CCOc1ccc(OCc2ccc(C(=O)NN=Cc3ccc[nH]3)cc2)cc1,-43,10,40,52*,-51,-136
COc1ccc(C2c3c(ncn(CCCO)c3=N)Oc3ccc4ccccc4c32)cc1OC (configuration not stated),-6,14,7,-19,23,7
COc1ccccc1-c1nnc(SCC(=O)NC2CC2)n1C,-6,25,15,7,11,4
CCCCN(CCCC)c1nc(-c2ccncc2)nc2ccccc12,-17,26,-4,27,52*,29
C/C(CCc1ccco1)=N\NC(=O)CNc1cccc2ccccc12,4,18,-8,34,-13,-6
Cn1cccc1C(=O)OCC(=O)Nc1ccc2c(c1)OCCO2,-9,9,0,71*,-40,-20
NC(Cc1ccc(F)cc1)c1csc(Nc2ccc(C(F)(F)F)cn2)n1 (configuration not stated),-10,3,35,-9,95*,7
CC1CCN(C2=NC(=O)/C(=C/c3cccc(O)c3)S2)CC1,4,25,0,-7,-71,-121
COc1ccc(N(CC(=O)Nc2c(C)n(C)n(-c3ccccc3)c2=O)S(=O)(=O)c2ccc(C)cc2)cc1OC,0,12,-1,14,8,0
CCSc1ccccc1C(=O)Nc1cc(OC)c(OC)c(OC)c1,10,3,-10,0,18,10
Cn1ccc2cc(-c3ccc4ncnc(NCc5cccs5)c4c3)ccc21,-12,12,31,55*,14,-31
Cc1ccc(N=Nc2ccc(O)c(/C=N\NC(=O)c3ccc(N)cc3)c2)cc1C,2,-36,5,16,-17,-98
O=Nc1c(O)n(Cc2ccc(Cl)cc2)c2ccccc12,12,8,30,-15,30,21
O=C(O)CCC(=O)Nc1cccc(-c2csc(-c3ccccc3)n2)c1,5,8,14,57*,-1,83*
COc1cc(/C=C2\COC/C(=C\c3cc(OC)c(OC)c(OC)c3)C2=O)cc(OC)c1OC,-67*,78*,93*,102*,105*,93*
CC(CNC(=S)Nc1cc(F)cc(F)c1)CSc1ccc(Cl)cc1 (configuration not stated),-10,61*,14,23,27,7
CCOC(=O)c1ccc(NC(=O)CCc2nc(-c3cccc(C)c3)no2)cc1,-1,29,5,43,-4,-17
COc1ccc(/C=C2\Sc3ccc(C(=O)N4CCN(Cc5ccccc5)CC4)cc3N(C)C2=O)cc1OC,-17,56*,15,84*,49,29
CCOC(=O)CN1C(=O)SC(CC(=O)Nc2nccs2)C1=O (configuration not stated),3,nt,2,67*,-7,13
Clc1ccc(OCc2nnc3n2N=C(c2ccc4c(c2)OCCO4)CS3)c(Cl)c1,5,60*,21,53*,-2,11
COc1ccc(-c2csc3nc(-c4cccnc4)nc(Cl)c23)cc1OC,-9,36,-2,53*,9,26
SMILES,KKLEB cytotox,TROY signal inh,CF NFkB inh,TWEAK-Fn14 inh,Peg3 prom inh,HIF-2a inh
CC(=O)c1ccc(NC(=O)c2cc(=O)[nH]c3ccccc23)cc1,6,8,-7,-20,3,9
O=C(O)CCC(=O)OCC1CCCCC1,1,6,-23,4,10,18
Cc1cc(S(=O)(=O)NCC2CC2)c(Cl)cc1Cl,4,-4,-20,9,11,14
CC(=O)Nc1ccc(C=NNc2ccc([N+](=O)[O-])cn2)cc1,12,-56,10,6,-281,-286
CC(=O)Nc1ccc2c(c1)Cc1cc(N3C(=O)C=CC3=O)ccc1-2,5,1,30,5,98*,42*
COc1cc(NS(C)(=O)=O)c(OC)cc1NC(=O)c1ccccc1,-4,-14,1,57*,-7,8
O=C(COC(=O)/C=C/c1ccc(F)cc1)NC1CC1,4,-13,-26,7,-9,-4
COc1ccc(CC(=O)Nc2cccc3c2CCCC3)cc1,-2,-10,-7,104*,11,-15
CC(=O)Nc1ccc(-c2nnc(SCc3c(C)cc(C)cc3C)n2C)cc1,-2,5,17,-20,20,15
COc1ccc(S(=O)(=O)N2CCN(C)CC2)cc1NC(=O)c1ccccc1C,-13,3,1,3,2,4
COc1ccc(CNC(=O)/C=C/c2ccc(S(=O)(=O)NCc3ccco3)cc2)cc1OC,-6,-3,3,21,25,10
NC(Cc1ccc(Cl)cc1)c1csc(Nc2ccc(-c3ccccc3)nn2)n1 (configuration not stated),-13,-5,9,-9,99*,0
COc1ccc(-c2n(CC(=O)OC3CC(C)CCC3C(C)C)c3ccccc3[n+]2C)cc1 (configuration not stated),-54*,48,60*,80*,77*,5
COc1cc(CN2CCc3ccccc3C2)ccc1O,-8,19,19,91*,49,-48
COc1ccc(NC(=O)/C(C#N)=C\c2ccc(Br)o2)cc1,-5,-67,1,-5,-114,-146
CN(C)CCNC(=O)c1ccc(COc2ccc(Cl)cc2Cl)cc1,-28,-42,26,-101,54*,-73
COc1cccc2oc3cc(C#CC4(O)CCCCC4)ccc3c(=O)c12,-34,77*,1,73*,-95,-144
O=C(Nc1ccc(-c2nc3ccccc3o2)cc1)c1cc(-n2cnnc2)ccc1Cl,3,36,6,76*,-102,-192
Cc1ccc2nc(/C(C#N)=C\c3ccc(Oc4ccc([N+](=O)[O-])cn4)cc3)[nH]c2c1,-9,-18,-15,-12,19,-35
CCC1C/C(=C\c2cc(OC)c(OC)cc2OC)C(=O)/C(=C/c2cc(OC)c(OC)cc2OC)C1 (configuration not stated),11,12,18,26,36,33
CC(C)=CCC[C@H](C)C[C@@H]1Cc2[nH]c(=S)[nH]c(=O)c2[C@@H](c2ccc(F)cc2)O1,nt,29,nt,1,nt,-10
Cc1ccc(Cc2nnc(SCC(=O)Nc3ccccc3)[nH]c2=O)cc1,10,8,-6,-8,5,-1
